Results taken from paper PMC4336329 (PLoS ONE, 2015).
Hit rate of the full screen: of about 310,000 compounds, about 14,000 (4.5%) showed an effect of 50% or more. The effect is printed as a negative number. The full list was thinned out, with strong results kept by preference.

Each compound was assayed against human ether-à-go-go-related gene (hERG) potassium channel (human, UniProt Q12809) (assay: primary screen, population patch clamp on CHO cells stably expressing hERG; higher = less effect of the substance).
Sequence of human ether-à-go-go-related gene (hERG) potassium channel (Q12809 whole entry, looked up): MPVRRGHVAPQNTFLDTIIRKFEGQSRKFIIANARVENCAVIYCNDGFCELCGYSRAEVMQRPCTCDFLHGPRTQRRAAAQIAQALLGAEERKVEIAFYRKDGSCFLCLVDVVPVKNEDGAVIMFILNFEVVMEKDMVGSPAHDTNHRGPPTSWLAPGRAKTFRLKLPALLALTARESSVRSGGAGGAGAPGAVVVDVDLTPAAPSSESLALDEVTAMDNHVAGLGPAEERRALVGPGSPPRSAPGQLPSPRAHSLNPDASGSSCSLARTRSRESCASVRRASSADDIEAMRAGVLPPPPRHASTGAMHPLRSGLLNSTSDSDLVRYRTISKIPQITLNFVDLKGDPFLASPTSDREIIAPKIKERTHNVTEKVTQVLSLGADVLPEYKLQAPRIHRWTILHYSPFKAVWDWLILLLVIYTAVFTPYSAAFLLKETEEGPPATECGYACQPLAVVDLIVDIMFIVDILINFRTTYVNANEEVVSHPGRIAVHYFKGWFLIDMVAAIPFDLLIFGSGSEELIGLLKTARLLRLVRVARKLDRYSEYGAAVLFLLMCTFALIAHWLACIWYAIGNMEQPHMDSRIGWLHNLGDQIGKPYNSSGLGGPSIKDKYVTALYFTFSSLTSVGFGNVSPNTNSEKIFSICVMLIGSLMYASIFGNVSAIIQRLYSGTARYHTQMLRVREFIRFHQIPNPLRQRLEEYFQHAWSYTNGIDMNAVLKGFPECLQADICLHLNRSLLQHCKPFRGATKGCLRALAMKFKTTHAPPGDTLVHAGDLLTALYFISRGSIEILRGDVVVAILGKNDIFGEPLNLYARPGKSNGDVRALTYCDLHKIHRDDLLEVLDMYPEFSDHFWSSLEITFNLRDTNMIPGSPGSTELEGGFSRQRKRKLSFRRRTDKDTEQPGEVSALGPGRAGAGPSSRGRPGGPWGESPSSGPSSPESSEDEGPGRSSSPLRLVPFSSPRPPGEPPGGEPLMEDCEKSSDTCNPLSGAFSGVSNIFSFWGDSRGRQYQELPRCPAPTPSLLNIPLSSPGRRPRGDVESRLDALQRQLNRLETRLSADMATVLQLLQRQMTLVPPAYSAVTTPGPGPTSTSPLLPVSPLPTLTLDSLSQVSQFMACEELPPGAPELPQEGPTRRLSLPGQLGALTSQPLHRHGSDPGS
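Note: peak tail current of the secondary pulse compared with the same well before compound.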

Row | SMILES | hERG current change (%, negative = inhibition) at 10uM
1 | CCN(Cc1ccccc1)C(=O)CN1C(=O)COc2ccc(S(=O)(=O)N3CCCCCC3)cc21 | -8.9%
2 | Cc1cccc(N2CCN(CC(O)COCc3cccs3)CC2)c1C (stereo not drawn) | -70.8%
3 | COc1ccc(CC(=O)OCC(=O)Nc2ccc(OC(F)F)cc2)cc1OC | -19.7%
4 | Cn1c(CCc2ccccc2)nnc1SCC(N)=O | 15.3%
5 | CCOC(=O)c1ccc(Oc2nc(OC)nc(N(C)C)n2)cc1 | 6.27%
6 | CCn1c(=O)c(C(=O)CN(C)Cc2ccc(F)cc2)c(N)n(Cc2ccccc2)c1=O | -71%
7 | COc1ccccc1C(=O)Nc1ccnn1C1CCN(C(=O)c2ccoc2C)CC1 | -62.9%
8 | COc1ccccc1N1CCN(C(=O)C2CCCN(c3ncnc4c3nc3n4CCCCC3)C2)CC1 (stereo not drawn) | -12.5%
9 | CCc1cc(=O)oc2cc(C)cc(OCC(=O)NC(Cc3ccc(Cl)cc3)C(=O)O)c12 (stereo not drawn) | -9.21%
10 | Cc1ccc(OCC(=O)Nc2cc(-c3nn4c(C)nnc4s3)ccc2C)cc1 | -24.7%
11 | c1cncc(-c2nc(NCc3ccco3)c3ccccc3n2)c1 | -5.1%
12 | O=S(=O)(c1ccccc1)N1CCN(C(=S)NCc2ccccc2)CC1 | -50.3%
13 | CC1CC1C(=O)OCC(=O)Nc1ccccc1Oc1ccccc1 (stereo not drawn) | 13.9%
14 | CC1CCCCN1C(=O)CSc1nnc(-c2ccco2)o1 (stereo not drawn) | 2.08%
15 | O=C1c2cccc3cccc(c23)C(=O)N1CCN1CCN(C(=S)Nc2ccc(Cl)cc2)CC1 | 16.4%
16 | CCOc1ccc(C(=O)NC(=S)Nc2ncccc2C)cc1[N+](=O)[O-] | -67.6%
17 | O=C1CN(C(=O)c2ccc(Cl)c(S(=O)(=O)N3CCc4ccccc43)c2)c2ccccc2N1 | -21%
18 | CCC(C(=O)NCCN1CCOCC1)n1c2ccccc2c2nc(=O)cc(C)n21 (stereo not drawn) | 23.1%
19 | O=C(Nn1cnnc1)c1ccc(Br)s1 | 13.9%
20 | CC(C)N(C(=O)CSc1nc(COc2ccccc2)nc2ccccc12)C(C)C | -4.66%
21 | CC(=O)N1CCN(c2ccc(NC(=O)c3cc4ccccc4o3)cc2)CC1 | -24.5%
22 | CC1(C)Cc2c(sc3nc(-c4cccs4)n(N)c(=O)c23)CO1 | -22.5%
23 | COc1cccc(CN2CCC(N(CCc3ccccc3)Cc3ccccc3)CC2)c1OC.O=C(O)C(=O)O | -60.3%

Row | SMILES | hERG current change (%, negative = inhibition) at 10uM
24 | CCn1nnnc1-c1ccc(OC)c(S(=O)(=O)Nc2ccc(C)c(C)c2)c1 | -2.9%
25 | O=C(Oc1coc(CSc2nnc(NC(=O)c3cccs3)s2)cc1=O)c1ccccc1 | 7.37%
26 | O=C(CN1CCN(Cc2ccc(Cl)cc2)CC1)N1CCc2ccccc21 | -67.5%
27 | Cc1c(S(=O)(=O)NCCc2ccccc2)c(=O)n(C)c(=O)n1C | -1.25%
28 | Fc1ccc(C2c3cccn3CCN2C(=S)Nc2cccc(Br)c2)cc1 (stereo not drawn) | 19.4%
29 | CC(C)(C)NC(=O)NC(=O)CN1CCN(c2ncc(C(F)(F)F)cc2Cl)CC1 | -13.3%
30 | CCN(c1cccc(C)c1)S(=O)(=O)c1ccc2c(c1)NC(=O)CCS2 | 8.09%
31 | O=C(NCc1ccco1)C1CCN(c2ccc(S(=O)(=O)N3CCOCC3)cc2[N+](=O)[O-])CC1 | -70%
32 | COc1ccccc1NS(=O)(=O)c1cc(-c2cc(C)no2)ccc1OC | -5.52%
33 | N#CCOc1coc(CN2CCN(c3cccc(Cl)c3)CC2)cc1=O | -0.696%
34 | COc1ccc(-c2noc(CN3CCC(Cc4ccccc4)CC3)n2)cc1 | -8.3%
35 | O=C(/C=C/c1ccccc1)NCCS(=O)(=O)N1CCN(c2ccccc2F)CC1 | -3.41%
36 | CCCCNCCCOc1cc(Cl)ccc1Cl.O=C(O)C(=O)O | -54.3%
37 | O=C(NC1CCSc2ccccc21)c1cc(S(=O)(=O)N2CCOCC2)ccc1Cl (stereo not drawn) | -18%
38 | COCCN1CCN(Cc2cn(C)nc2-c2ccc(Oc3ccccc3)cc2)CC1 | -65.2%
39 | Fc1cccc(F)c1CN1CCN(c2ncccn2)CC1 | 15.5%
40 | CCCOc1ccc(C(C)=O)cc1CSCCC#N | -1.08%
41 | Cl.O=C(CCN1Cc2ccccc2C1)c1ccc2c(c1)OCCO2 | -8.74%
42 | COc1cc2cccc(OC)c(=O)c2c(O)c1OC | -1.84%
43 | O=C(NCc1cccnc1)C1CCCCN1S(=O)(=O)c1ccc(F)cc1 (stereo not drawn) | -20.9%
44 | COc1ccc(NC(=O)CCS(=O)(=O)c2cc3c(cc2Cl)NC(=O)CO3)cc1OC | 9.57%
45 | Cl.c1ccc(CN(CC2=NCCN2)c2ccccc2)cc1 | -29.7%
46 | C1CCC(n2nnnc2CN2CCCC2)CC1 | -1.31%

Row | SMILES | hERG current change (%, negative = inhibition) at 10uM
47 | CCC(C)n1c(SCc2ccc([N+](=O)[O-])cc2)nc2ccsc2c1=O (stereo not drawn) | -11.6%
48 | CCc1nnc(SCc2ccc(OC(C)C)cc2)n1N | 9.36%
49 | NCCCC[C@H]1CN=C(N)N1CCCCC1CCCCC1 | -3.84%
50 | CN1CCc2nc(SCC(=O)Nc3ccc(OC(F)(F)F)cc3)c(C#N)c(-c3cccs3)c2C1 | -12.8%
51 | CCc1cccc(CC)c1NC(=O)COc1ccccc1C(=O)c1cc(C#N)c(=O)n(C2CCCCC2)c1 | 14.4%
52 | COC(=O)C1C(=O)C2=C(CC1C)Nc1ccccc1NC2c1ccc(C)s1 (stereo not drawn) | 12.8%
53 | Cc1ccc(CC(=O)Nc2ncc([N+](=O)[O-])s2)cc1 | 32.5%
54 | CCCOc1ccc(/C(O)=C2/C(=O)C(=O)N(CCCOC)C2c2ccncc2)cc1 (stereo not drawn) | -53.1%
55 | COc1ccc(-c2noc(CCC(=O)NCCCN3CCN(c4ccc(F)cc4)CC3)n2)cc1 | -67.4%
56 | COc1cc(CN2CCCC(C(=O)c3ccc(SC)cc3)C2)cc(Cl)c1O (stereo not drawn) | -72.8%
57 | O=C(Nc1nc2ccccc2[nH]1)c1cccc(Cl)c1 | 17.5%
58 | O=C(NC(CC(=O)N1CCN(c2ccc([N+](=O)[O-])cc2)CC1)c1ccccc1)c1ccccc1Cl (stereo not drawn) | -85.3%
59 | CCOC(=O)COn1c(=O)c(-c2ccc(OC)c(OC)c2)[n+]([O-])c2ccccc21 | -11.9%
60 | CCOC(=O)c1cccc(NC(=O)CNC(=O)C2CCCCC2)c1 | -3.8%
61 | CC1CC(C)CN(CC(=O)c2cccs2)C1 (stereo not drawn) | -9.99%
62 | Cc1ccc(C(=O)c2oc3ccc(Cl)cc3c2NC(=O)CN2CCN(C)CC2)cc1 | -74.3%
63 | CC(C)CCCN1C(N(C)C)=NC[C@@H]1Cc1ccccc1 | -24.9%
64 | O=C(N[C@@H]1C[C@H]2CC[C@@H]1C2)c1ccco1 | 4.88%
65 | COC(=O)c1ccccc1NC(=O)C1CCN(C(=O)N2CCOc3ccccc32)CC1 | -59.6%
66 | CCc1ccc(C(=O)/C=C/NCc2ccc(F)cc2)cc1 | -4.74%
67 | COCCCNC(=O)c1cc2cc3cc(OC)ccc3nc2o1 | -12.9%
68 | COC(=O)c1cc(C(=O)OCC(=O)N(C)C2CCS(=O)(=O)C2)cc([N+](=O)[O-])c1 (stereo not drawn) | 7.96%
69 | CSc1ccc(C(=O)C2CCCN(Cc3cnc(SC)nc3)C2)cc1 (stereo not drawn) | -76.4%

Row | SMILES | hERG current change (%, negative = inhibition) at 10uM
70 | CSc1ccc(/C=C(\NC(=O)c2ccco2)C(=O)N2CCCCC2)cc1 | -29.6%
71 | CCC(C)n1c(SCC(=O)/C(C#N)=C(\C)N)nc2ccccc2c1=O (stereo not drawn) | -15.3%
72 | CC(C)c1ccc(OCC(=O)NC2=NCCS2)cc1 | 1.4%
73 | CCn1c2ccccc2c2cc(NC(=O)C(=O)NCC3CCCO3)ccc21 (stereo not drawn) | -6.57%
74 | Cc1c(C(=O)NC(C)c2ccc(-n3ccnc3)cc2)cccc1[N+](=O)[O-] (stereo not drawn) | -74.1%
75 | CCOC(=O)Cc1csc(NC(=O)c2ccc3c(c2)OCO3)n1 | -22.8%
76 | CC(C)[C@H](N)c1nnc(SCC(=O)c2ccc(Cl)cc2)o1.Cl | -14.2%
77 | COc1ccc(S(=O)(=O)N2CCC(N3CCCCC3)CC2)cc1 | -11.7%
78 | COc1ccc(C2c3ccc(O)cc3Oc3ncn(CCCO)c(=N)c32)cc1OC (stereo not drawn) | -6.28%
79 | Cc1cccn2c(=O)c3cc(C(=O)NC4CCCCC4)n(C)c3nc12 | 12.5%
80 | CC(C)CN1CCC(=O)N(CCSc2ccccc2)CC1 | -15.4%
81 | Cn1c(-c2ccc(F)cc2)cnc1NCc1cccc(F)c1 | -46%
82 | CCOc1ccc(OCCCCN2CCCC2)cc1.O=C(O)C(=O)O | -12.2%
83 | CN(CC(=O)N1CCc2ccccc21)S(=O)(=O)c1cccs1 | -22%
84 | CCOC(=O)C1(CCOc2ccccc2)CCN(Cc2cccc(OC)c2O)CC1 | -70.5%
85 | CCCCc1nc(SCC(=O)N2CCCC2)c2c(=O)n(C)c(=O)n(C)c2n1 | -23%
86 | CC1(C)CC(N2CCN(Cc3ccccc3)CC2)=CC(=[N+]2CCCCC2)C1.[I-] | 7.04%
87 | O=C(O)[C@@H](c1ccccc1)N1Cc2ccccc2C1=O | 17.2%
88 | Cc1ccc(-c2nc(=O)[nH]c3ccccc23)cc1 | -20%
89 | CC(C)CC(=O)Nc1c2c(nn1-c1cccc(Cl)c1)CS(=O)(=O)C2 | -40.8%
90 | CC1CCN(C(=O)CC(NC(=O)c2ccccc2Cl)c2ccccc2)CC1 (stereo not drawn) | -15.7%
